According to PubChem BioAssay:
Activity calls are given as the source filed them.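 The calls were made as follows: active = inhibition at or above 50% relative to wild type and mutant plate controls; inactive = inhibition below 50%.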

assay: inhibitors of Chlamydomonas gravitaxis, primary screen, whole organism, Chlamydomonas reinhardtii, WT vs cilia-less mutant, absorbance, 96-well (AID 463189); settings: OD600 absorbance, 2 days, at 10 µM, hits give high values;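 also: 0% = wild type cc124 cells in DMSO and 100% = ciliumless bld1 mutant cells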

Q: Which inhibition does the source give for `CCCN(CCC)[C@@H]1CCc2cccc(O)c2C1` here?
A: -6.71% (inactive)

Q: Which inhibition does the source give for `O=S1(=O)N(CCN2CC=C(c3c[nH]c4cc(F)ccc34)CC2)c2cccc3c2N1CCC3` here?
A: -4.93% (inactive)

Q: Which inhibition does the source give for `Fc1ccc(C(OCCN2CCN(CCCc3ccccc3)CC2)c2ccc(F)cc2)cc1` here?
A: 12.7% (inactive)

Q: Which inhibition does the source give for `CN1C[C@@H](CS(=O)(=O)N(C)C)C[C@@H]2c3cccc4c3c(cn4C)C[C@H]21` here?
A: 4.5% (inactive)

Q: For `CCN(CC)C(=O)N[C@@H]1C=C2c3cccc4[nH]cc(c34)C[C@H]2N(C)C1`, which inhibition is on record?
A: 9.57% (inactive)

Q: With `O=C(O)c1cc[c]([Hg][Cl])cc1` as the compound, how does the inhibition read?
A: 9.04% (inactive)

Q: With `CC(=O)[C@H]1CCC2C3CC[C@H]4C[C@H](O)CC[C@]4(C)C3CC[C@@]21C` (stereo partly drawn) as the compound, how does the inhibition read?
A: 0.863% (inactive)

Q: Which inhibition does the source give for `C[Se]C[C@H](N)C(=O)O` here?
A: 1.72% (inactive)

Q: For `CCN(CCCl)Cc1ccccc1Br`, which inhibition is on record?
A: 6.59% (inactive)

Q: For `C=C(C)[C@H]1Cc2c(ccc3c2O[C@@H]2COc4cc(OC)c(OC)cc4[C@@H]2C3=O)O1`, which inhibition is on record?
A: 4.66% (inactive)

Q: With `C[N+]1(C)CCC(OC(=O)C(c2ccccc2)c2ccccc2)CC1` as the compound, how does the inhibition read?
A: -7.08% (inactive)

Q: With `CC1Cc2cc3c(cc2C(c2ccc(N)cc2)=NN1)OCO3` (stereo not drawn) as the compound, how does the inhibition read?
A: 0.595% (inactive)

Q: With `COc1ccc(CCN)cc1O` as the compound, how does the inhibition read?
A: 4.96% (inactive)

Q: For `CC1(C(=O)O)C2CCC(O2)C1(C)C(=O)O` (stereo not drawn), which inhibition is on record?
A: -0.9% (inactive)

Q: With `CC[C@@]1(O)C(=O)OCc2c1cc1n(c2=O)Cc2cc3ccccc3nc2-1` as the compound, how does the inhibition read?
A: 23.3% (inactive)

Q: Which inhibition does the source give for `COC(=O)C1=CCCN(C)C1` here?
A: -3.75% (inactive)

Q: For `NC(Cc1ccc(N(CCCl)CCCl)cc1)C(=O)O` (stereo not drawn), which inhibition is on record?
A: 3.86% (inactive)

Q: For `NC(CCCCCP(=O)(O)O)C(=O)O` (stereo not drawn), which inhibition is on record?
A: -3.46% (inactive)

Q: Which inhibition does the source give for `CN1CCc2cc(O)cc3c2[C@H]1Cc1ccc(O)c(O)c1-3` here?
A: -0.305% (inactive)

Q: For `CC[N+](CC)(CC)CC`, which inhibition is on record?
A: 6.89% (inactive)

Q: Which inhibition does the source give for `CCN(CC)C(=O)N[C@H]1C=C2c3cccc4[nH]cc(c34)C[C@H]2N(C)C1` here?
A: 8.76% (inactive)

Q: Which inhibition does the source give for `C=CCN1C[C@@H](C)N([C@H](c2ccc(C(=O)N(CC)CC)cc2)c2cccc(OC)c2)C[C@@H]1C` here?
A: -6.39% (inactive)

Q: For `CCCN(CCC)[C@@H]1CCc2c(F)ccc(O)c2C1`, which inhibition is on record?
A: -5.24% (inactive)

Q: Which inhibition does the source give for `O=C(O)CC[N+](=O)[O-]` here?
A: 2.51% (inactive)

Q: For `NCCCP(=O)(O)O`, which inhibition is on record?
A: 13.9% (inactive)

Q: Which inhibition does the source give for `Cc1sc2ccccc2c1CC1=NCCN1` here?
A: 20.7% (inactive)

Q: Which inhibition does the source give for `N[C@@H](Cn1cc(I)c(=O)[nH]c1=O)C(=O)O` here?
A: 9.47% (inactive)

Q: Which inhibition does the source give for `Oc1ccc2c3c1O[C@H]1c4[nH]c5c(c4C[C@@]4(O)[C@@H](C2)N(CC2CC2)CC[C@]314)C[C@@]1(O)[C@H]2Cc3ccc(O)c4c3[C@@]1(CCN2CC1CC1)[C@H]5O4` here?
A: -0.992% (inactive)

Q: With `COC(=O)N1CCN(C(=O)Cc2ccc(Cl)c(Cl)c2)C(CN2CCCC2)C1` (stereo not drawn) as the compound, how does the inhibition read?
A: -0.837% (inactive)

Q: For `NCC(CP(=O)(O)O)c1ccc(Cl)cc1` (stereo not drawn), which inhibition is on record?
A: -3.38% (inactive)

Q: Which inhibition does the source give for `CC1=C[C@@H]2c3cccc4[nH]cc(c34)C[C@H]2N(C)C1` here?
A: 69.4% (active)

Q: Which inhibition does the source give for `CNc1ccc2oc(C[C@H]3O[C@@]4(CC[C@H]3C)O[C@H]([C@H](C)C(=O)c3ccc[nH]3)[C@H](C)C[C@H]4C)nc2c1C(=O)O` here?
A: 84.5% (active)

Q: Which inhibition does the source give for `c1ccc2nc(N3CCNCC3)ccc2c1` here?
A: 4.23% (inactive)

Q: Which inhibition does the source give for `C=CCN1CCC2(C)c3cc(O)ccc3CC1[C@@H]2C` (stereo partly drawn) here?
A: 4.21% (inactive)

Q: Which inhibition does the source give for `N#CC(C#N)=Cc1ccc([N+](=O)[O-])c(O)c1` here?
A: 2.16% (inactive)

Q: For `COc1ccccc1N1CCNCC1`, which inhibition is on record?
A: 6.65% (inactive)

Q: Which inhibition does the source give for `O=C(O)C1C2CCC(O2)C1C(=O)O` (stereo not drawn) here?
A: -11.7% (inactive)

Q: With `C[N+](C)(C)CC#CCN1CCCC1=O` as the compound, how does the inhibition read?
A: -6.29% (inactive)
